Screening results as filed in PubChem.
Rows were chosen to be rich in hits. Some 3.4% of all compounds tested hit in one or more screens of this group.
TMEM16A act: mouse TMEM16A channel activation, primary screen | Q8BHY3 | HEK293 TMEM16A/YFP-H148Q/I152L, iodide quench fluorescence; hits give low values | B-score at 10 µM | 340,000 compounds, 0.3% hits;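 active means fluorescence-ratio B-score plate-corrected deviation score at least 3 library SD below zero, with starting fluorescence score within 5 deviations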;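 further: channel opened by trigger with iodide after compound preincubation; score built on the fluorescence ratio of max minus min over baseline; more negative score means more quench and so TMEM16A activation or potentiation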
Target sequence (Q8BHY3 whole entry, looked up): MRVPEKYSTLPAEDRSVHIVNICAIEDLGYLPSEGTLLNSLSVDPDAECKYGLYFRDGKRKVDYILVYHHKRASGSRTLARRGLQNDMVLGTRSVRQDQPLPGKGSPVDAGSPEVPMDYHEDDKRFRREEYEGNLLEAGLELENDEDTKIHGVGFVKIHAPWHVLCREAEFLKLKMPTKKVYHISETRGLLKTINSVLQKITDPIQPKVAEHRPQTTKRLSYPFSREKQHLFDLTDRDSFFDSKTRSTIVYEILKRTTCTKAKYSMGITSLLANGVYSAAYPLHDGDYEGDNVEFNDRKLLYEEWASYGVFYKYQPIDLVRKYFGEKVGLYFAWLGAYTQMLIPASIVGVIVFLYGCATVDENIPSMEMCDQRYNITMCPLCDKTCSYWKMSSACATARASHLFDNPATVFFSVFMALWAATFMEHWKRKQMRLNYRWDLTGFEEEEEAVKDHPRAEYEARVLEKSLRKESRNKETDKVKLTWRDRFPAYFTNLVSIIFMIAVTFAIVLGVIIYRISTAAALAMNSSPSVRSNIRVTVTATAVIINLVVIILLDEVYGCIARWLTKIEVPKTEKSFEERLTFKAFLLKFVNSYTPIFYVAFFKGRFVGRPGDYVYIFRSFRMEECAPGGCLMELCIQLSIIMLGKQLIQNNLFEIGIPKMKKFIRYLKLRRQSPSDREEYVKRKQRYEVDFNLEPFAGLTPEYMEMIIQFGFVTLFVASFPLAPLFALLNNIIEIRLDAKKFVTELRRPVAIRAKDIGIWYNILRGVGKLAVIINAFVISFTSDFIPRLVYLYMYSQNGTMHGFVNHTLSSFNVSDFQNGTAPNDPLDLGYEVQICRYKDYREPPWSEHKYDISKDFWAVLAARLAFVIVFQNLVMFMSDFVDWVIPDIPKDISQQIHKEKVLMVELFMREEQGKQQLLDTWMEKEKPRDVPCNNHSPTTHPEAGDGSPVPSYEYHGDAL
MEKK3 PB1 HTS: MEKK3-MEK5 PB1 interaction, increase or decrease. Q99759. bead-based flow cytometry, Alexa488-MEK5 binding to MEKK3; actives lie on both sides; 0 = blocked by unlabeled MEK5, 100 = vehicle. binding response (% of control), % at 10 µM. 290,000 compounds, 1.4% hits. AID 1529;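 active means binding response more than 3 SD above or below the average of its plate-row segment, actives on both sides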;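 further: Alexa488 bead fluorescence after subtracting the streptavidin-only scavenger bead signal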
NTR1 agonist: agonists of human neurotensin receptor NTR1. AID 493036. P30989. NTR1-U2OS beta-arrestin-GFP spot imaging, agonist mode. 330,000 compounds, 0.17% hits. activation, % at 20 µM;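 active means activation at or above 40% of the spot to cytoplasm intensity ratio, with at least 20 cells analyzed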;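 further: 0% = DMSO without peptide and 100% = 100 nM NTR1 peptide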
MEKK2mut PB1 HTS: signal of MEK5 binding to mutant human MEKK2 PB1 domain | bead flow cytometry, Alexa488-MEK5 binding to MEKK2 mutant | 290,000 compounds, 0.35% hits | percent response, % at 10 µM | AID 1530; in the data active means percent response above about 24%, passing the limit was not always enough
TMEM16A inh: mouse TMEM16A channel inhibition, primary screen. HEK293 TMEM16A/YFP iodide influx fluorescence, ionomycin. normalized B-score (activity score, 25-100; higher = stronger inhibition) at 10 µM. 310,000 compounds, 1.2% hits. AID 588511;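 active means ratio plate-corrected score three or more library SD toward inhibition, starting fluorescence score within five deviations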;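 further: score derived from kinetic fluorescence span divided by baseline fluorescence per well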
MEKK2 WT-MEK5: raises or lowers MEK5 binding to wildtype human MEKK2 PB1 domain | Q9Y2U5 | bead flow cytometry, Alexa488-MEK5 binding to MEKK2 WT; actives lie on both sides | binding response (% of control), % at 10 µM | 290,000 compounds, 1.1% hits | AID 1531; in the data active means binding response below about 67% or above about 130%
MEKK2wt confirm: raises or lowers MEK5 binding to wildtype human MEKK2, retest | shares compounds with MEKK3 PB1 HTS | bead flow cytometry, Alexa488-MEK5 binding to MEKK2 WT; actives lie on both sides | binding response (% of control), % at 10 µM | 5,900 compounds, 2.4% hits | AID 1892; in the data active means binding response below about 16% or above about 210%; inactive means in between
MEKK2mut confirm: signal of MEK5 binding to mutant human MEKK2, retest; shares compounds with MEKK3 PB1 HTS; bead flow cytometry, Alexa488-MEK5 binding to MEKK2 mutant; percent response, % at 10 µM; 5,900 compounds, 2% hits; in the data active means percent response mostly above about 71%, no sharp cut-off; inactive means mostly below about 38%;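 further: higher means compound restores mutant binding toward wildtype level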
MEKK3 confirm: MEKK3-MEK5 PB1 inhibition, single concentration confirmation; shares compounds with MEKK3 PB1 HTS; bead flow cytometry, Alexa488-MEK5 binding to MEKK3; hits give low values; binding response (% of control), % at 10 µM; 5,900 compounds, 1.8% hits;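 active means binding response below 72% of control, or above a set upper limit, though filed actives all read lower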;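 further: 100% = DMSO only wells and 0% = binding blocked by excess unlabeled MEK5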
* hit, by the source's call; i = inactive; · = no result shown; [ ] = another dose, or the depositor's remark.

SMILES	TMEM16A act	MEKK3 PB1 HTS	NTR1 agonist	MEKK2mut PB1 HTS	TMEM16A inh	MEKK2 WT-MEK5	MEKK2wt confirm	MEKK2mut confirm	MEKK3 confirm
CC1CCC2(CC1)NC(=O)N(CC(=O)NCc1cccs1)C2=O (stereo unspecified)	i	123.0	0.5	3.0	i	99.0	·	·	·
COC(=O)/C(=C\c1ccc2c(c1)c1ccccc1n2C)NC(=O)c1ccccc1	i	2.0*[inhibitor]	5.4	-9.0	i	2.0*[inhibitor]	96.0	3.0	102.0
CCC(=NCCN1CCNCC1)C1=C(O)CC(C)(C)CC1=O	i	105.0	1.0	5.0	i	104.0	·	·	·
CCOC(=O)C1CSC2(CCC(c3ccccc3)CC2)N1 (stereo unspecified)	i	146.0*	2.5	9.0	i	136.0	99.0	-2.0	98.0
O=S(=O)(NCCc1c[nH]c2ccccc12)c1ccc(F)cc1	i	·	·	·	·	·	·	·	·
Cc1cccc(C(=O)N/C(=C\c2ccco2)C(=O)N2CCCC2)c1	i	96.0	0.7	-1.0	i	98.0	·	·	·
CCn1nnnc1-c1ccc(OC)c(S(=O)(=O)NCCc2ccccc2)c1	i	45.0*[inhibitor]	0.0	1.0	i	101.0	101.0	-1.0	98.0
COc1cc(NC(=O)C(C)Oc2ccccc2)cc(OC)c1 (stereo unspecified)	i	0.0*[inhibitor]	-1.1	-27.0	i	0.0*[inhibitor]	104.0	6.0	107.0
O=c1c2ccccc2nc(-c2ccc(Cl)cc2)n1C1CCS(=O)(=O)C1 (stereo unspecified)	i	97.0	2.7	-6.0	i	95.0	·	·	·
CN1CCN(c2ccccc2NC(=O)c2cc3c(s2)-c2ccccc2OC3)CC1	i	101.0	2.3	21.0	i	146.0*	172.0	37.0	107.0
CCOC(=O)c1sc(N)c(C#N)c1CSc1nnc(C2CCCCC2)n1N	i	0.0*[inhibitor]	-0.5	-20.0	i	-1.0*[inhibitor]	98.0	2.0	103.0
COC(=O)c1sc(NC(=O)CSc2nc3cccnc3n2C)nc1C	i	98.0	-0.3	-3.0	i	92.0	·	·	·
O=C(Nc1cc2c(cc1Br)OCCO2)c1ccc(=O)[nH]c1	i	·	-1.6	·	·	·	·	·	·
COc1ccccc1NS(=O)(=O)c1cccc(C(=O)N/N=C2\CC(=O)CC(C)(C)C2)c1	i	142.0*	-0.1	-1.0	i	102.0	102.0	2.0	102.0
CNC(=S)N/N=C(\C)c1ccccc1	i	132.0*	0.3	28.0	i	128.0	109.0	2.0	103.0
CCN(CC)S(=O)(=O)c1ccc(C)c(NC(=O)CNCCN(C(C)C)C(C)C)c1	i	113.0	0.7	-1.0	i	108.0	·	·	·
O=C(CCCc1ccccc1)Nc1ccnn1C1CCN(Cc2ccc(Cl)cc2)CC1	i	101.0	0.2	7.0	i	114.0	·	·	·
COc1ccc(NC(=O)C2CCN(C(=O)[C@@H]3Cc4ccccc4CN3C(=O)OC(C)(C)C)CC2)cc1	i	99.0	-0.7	1.0	i	100.0	·	·	·
CCn1c(=O)c(=O)[nH]c2c(=O)oc3ccc(S(=O)(=O)Nc4ccccc4)cc3c21	i	95.0	0.1	1.0	i	94.0	·	·	·
COc1ccc([C@@H]2CC=C(C(=O)O)[C@H](c3ccccc3)N2S(=O)(=O)c2ccccc2C)cc1	i	·	-2.8	·	i	·	·	·	·
CCC1(C(=O)O)NC(c2cc(OC)ccc2O)C2C(=O)N(Cc3ccccc3)C(=O)C21 (stereo unspecified)	i	106.0	4.0	3.0	i	109.0	·	·	·
